Source: PubChem BioAssay (National Center for Advancing Translational Sciences (NCATS))
Most compounds without a hit are left out; they make up all but 1.5% or so of the library.
RECQ1 helicase = inhibitors of human RECQ1 DNA helicase; P46063; AID 2549; Potency, µM (top dose mostly 57.3 µM), without a hit: at the top dose activity, negative = inhibition, most hits filed as inhibitors; RECQ1 DNA unwinding, red fluorescence kinetic read; hit rate 0.54% among 240,000;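 also: potency is read from the fitted curve at half-maximal effect; plate controls were vehicle for no effect and no enzyme for full effect; nearly all actives have a fitted effect of over 30% in size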
Target sequence (P46063 whole entry, looked up): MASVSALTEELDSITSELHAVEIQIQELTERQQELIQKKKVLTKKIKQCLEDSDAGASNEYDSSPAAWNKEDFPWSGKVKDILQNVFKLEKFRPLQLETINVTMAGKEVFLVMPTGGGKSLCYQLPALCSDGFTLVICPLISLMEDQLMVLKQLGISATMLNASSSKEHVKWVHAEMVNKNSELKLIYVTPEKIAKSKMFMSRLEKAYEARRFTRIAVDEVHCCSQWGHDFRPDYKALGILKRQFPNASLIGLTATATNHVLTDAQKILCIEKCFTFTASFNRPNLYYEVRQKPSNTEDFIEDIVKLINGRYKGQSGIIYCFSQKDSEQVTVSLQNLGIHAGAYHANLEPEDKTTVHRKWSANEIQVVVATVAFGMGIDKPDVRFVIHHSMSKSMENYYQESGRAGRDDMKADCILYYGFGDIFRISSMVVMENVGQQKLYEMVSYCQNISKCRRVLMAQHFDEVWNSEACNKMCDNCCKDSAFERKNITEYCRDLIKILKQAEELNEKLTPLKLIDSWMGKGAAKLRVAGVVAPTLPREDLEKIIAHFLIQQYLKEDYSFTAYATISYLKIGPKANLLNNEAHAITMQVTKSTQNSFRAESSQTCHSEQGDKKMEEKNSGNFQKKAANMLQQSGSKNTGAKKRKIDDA
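50 nM RECQ1T1 preincubated 15 min with compound in Tris pH 8.0 buffer with MgCl2, DTT, Tween-20 and 2.5 ug/ml poly(dI-dC); started with 200 nM TAMRA/BHQ-2 forked duplex and 2 mM ATP. Unwinding read as fluorescence (525/598 nm), two reads 2 h apart.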
PI5P4Ka inh = blocks human PI5P4K alpha kinase activity. P48426. PI5P4Kalpha enzyme, ADP-Glo luminescence, 60 min; active compounds read low. max response, %. hit rate 1.2% among 330,000; active = max response of -50% or lower; inconclusive = between -30% and -50%; inactive = -30% or higher; also: value at the top dose of about 77 µM
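Controls without substrate or without enzyme flank wells where PI5P4Kalpha converts substrate using 5 microM ATP (final). Incubation lasts 60 minutes at room temperature; ADP formed is read by ADP-Glo luminescence.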
FEN1 inhibitor = inhibitors of human flap endonuclease 1; hit rate 0.35% among 390,000; Potency, µM (highest dose often 114 µM), inactives show at the top dose activity change, negative = inhibition, usual class: inhibitors; AID 588795; Recombinant FEN1 flap cleavage, fluorescence, 15 min; P39748; also: potency is read from the fitted curve at half-maximal effect; nearly all actives have a fitted effect of over 65% in size
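Nuclease activity of 10 nM FEN1 was measured after 15 min of room-temperature exposure to titrated compounds, by adding 50 nM flap substrate and reading plates at 0 and 15 min.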
BLM helicase inh = inhibitors of human Bloom syndrome helicase BLM | P54132 | recombinant BLM DNA unwinding, fluorescence dequenching | Potency, µM (top dose mostly 56.1 µM), without a hit: at the highest dose activity change, negative = inhibition, most hits filed as inhibitors | hit rate 0.2% among 350,000 | AID 2528;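 also: potency is read from the fitted curve at half-maximal effect; plate controls were vehicle for no effect and no enzyme for full effect; nearly all actives have a fitted effect of over 35% in size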
APE1 inh = blocks human APE1 abasic DNA cleavage; recombinant APE1, TAMRA/BHQ-2 abasic DNA cleavage fluorescence; Potency, µM (highest dose often 65.8 µM), inactives show at the top dose activity change, negative = inhibition, most hits filed as inhibitors; hit rate 0.35% among 350,000;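 also: potency is read from the fitted curve at half-maximal effect; plate controls were vehicle for no effect and reference inhibitor for full effect; nearly all actives have a fitted effect of over 55% in size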
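Endonuclease cleavage of a quenched abasic-site DNA duplex (50 nM) by APE1 (0.75 nM) was tracked by TAMRA dequenching. Compounds were preincubated with enzyme 15 min at room temperature; data normalized to buffer-only and DMSO wells plus NSC13755 control.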
KAT2A inh = inhibitors of human GCN5L2 histone acetyltransferase; GCN5L2 HAT assay, ThioGlo1 CoA-SH fluorescence; hit rate 0.21% among 390,000; Potency, µM (top dose mostly 58.9 µM), for inactives: at the highest dose activity change, negative = inhibition, actives largely listed as inhibitors; Q92830; AID 504327; also: potency is read from the fitted curve at half-maximal effect
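GCN5L2 (20nM final) in 50mM HEPES, 0.1mM EDTA pH 7.5, 0.01% Tween-20 was preincubated 15 min at room temperature with compound, then given ThioGlo1 (50uM), H3(1-25) peptide (75uM) and acetyl-CoA (70uM); CoA-thiol fluorescence (Ex340/Em540) was read at 0 and 20 min.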
ADP-Glo counter = counter-screen for PI5P4K inhibitors: ADP-Glo detection interference, no enzyme; shares compounds with PI5P4Ka inh; ADP-Glo detection counter-screen, luciferase luminescence, no enzyme; Potency, µM (doses to about 76.9 µM), for the others: at the highest dose activity change, negative = inhibition, hits mostly inhibitors; 1,100 tested, under 10 active
The depositor's hits bear a star; i = inactive; ? = inconclusive; nt = no result shown. Unless noted, calls follow the shape of the dose curve; as a rule, active = well fitted curve in the direction sought with a large enough effect; inconclusive = small, poorly fitted or top-dose-only effect, or another doubt; inactive = no such curve, though single readings can be large; an effect the other way counts as inactive or inconclusive. Unless noted, % is scaled to controls: 0 for no effect and ±100 for the full control effect.

SMILES | RECQ1 helicase | PI5P4Ka inh | FEN1 inhibitor | BLM helicase inh | APE1 inh | KAT2A inh | ADP-Glo counter
O=C(O)CCSc1nc2ccccc2s1 | 11% | nt | 12% | 2% | 20% | -8% | nt
O=C(Cc1ccc(Br)cc1)NO | nt | nt | 0% | nt | nt | nt | nt
Cc1ccc(/C=c2\s/c(=C(/C#N)C(=O)N3CCCC3)n(Cc3ccco3)c2=O)s1 | ? | -16 | -16% | -14% | -9% | -14% | nt
Cc1ccc2cc(CCl)c(Cl)nc2c1 | -4% | -79* | -2% | -1% | -6% | -10% | 0%
COc1ccc(OC)c(C2CC(=O)N3CN(c4cccc(Cl)c4C)CSC3=C2C#N)c1 (stereo not drawn) | -5% | -64* | -21% | -6% | 1% | 25µM* | -6%
O=C(Nc1nc(-c2ccco2)cs1)c1ccccc1 | -22% | -63* | -24% | -11% | ? | 0% | -2%
COc1ccc(Br)cc1CNC(=O)c1cc(=O)[nH]c2ccc(S(=O)(=O)N3CCCCC3)cc12 | nt | nt | -7% | -2% | nt | 2% | nt
CC[C@H](C)[C@H](NC(=O)[C@H](CCC(=O)O)NC(=O)CNC(=O)[C@@H](NC(=O)[C@H](CCC(=O)O)NC(=O)[C@H](CCC(=O)O)NC(=O)[C@H](CC(C)C)NC(=O)CNC(=O)[C@@H]1CCCN1C(=O)[C@H](CCC(=O)O)NC(=O)[C@@H](N)[C@@H](C)O)C(C)C)C(=O)N[C@@H](CCC(=O)O)C(=O)N[C@@H](CCC(N)=O)C(=O)N[C@@H](CCCCN)C(=O)N[C@@H](CCC(N)=O)C(=O)N[C@@H](CC(C)C)C(=O)N[C@@H](CCC(N)=O)C(=O)O | -15% | nt | nt | 1% | 2% | 0% | nt
Nc1cccc2[nH]cnc12 | nt | nt | -19% | nt | nt | nt | nt
CC(C)Cn1c(N)c(C(=O)COC(=O)c2ccc(O)cc2)c(=O)n(C)c1=O | -3% | 0 | 7% | -6% | -5% | -13% | nt
Cc1ccc(Cl)cc1N1CCN(S(=O)(=O)c2ccc3[nH]c(=O)c(=O)[nH]c3c2)CC1 | -6% | -55* | -10% | -2% | -2% | -22% | -3%
Cc1cccn2c(=O)cc(COc3cccc(NC(=O)COc4ccccc4)c3)nc12 | nt | nt | 10% | -1% | nt | -4% | nt
O=C(O)c1ccc2[nH]c3c(c2c1)CSCC3 | 2% | -9 | 7% | -2% | 7% | -6% | nt
CCOc1ccc(NC(=O)CN(C)C(=O)c2cc3c(s2)CCC3)cc1OCC | nt | -80* | nt | nt | nt | nt | -5%
COc1cccc(NC(=O)Cc2ccccc2)c1 | -1% | 0 | -4% | 2% | -1% | 2% | nt
CN(C(=O)c1ccc(OCC=C(c2ccccc2)c2ccccc2)cc1)c1ccccc1I | i | nt | -1% | -3% | 2% | nt | nt
COc1ccccc1CNc1nc(NCc2ccccc2OC)c2sccc2n1 | nt | nt | nt | nt | nt | nt | -4%
Cc1cc(-c2csc(N)n2)c(C)n1C | -21% | -60* | ? | ? | -4% | -16% | -6%
COc1cc(/C=C2/CCC/C(=C\c3cc(O)c(OC)c(Cl)c3)C2=O)cc(Cl)c1O | -23% | nt | ? | -10% | -2% | -7% | nt
NC(=O)c1c(NC(=O)CN2CCCC2)sc2c1CCCC2 | -2% | -53* | 6% | -1% | -7% | 4% | 3%
C/C(=N\NC(=O)c1cc(C)nc2ccccc12)c1ccco1 | -3% | 3 | 6% | -2% | 1% | -1% | nt
O=C(Cn1cc(COc2ccc(Br)cc2[N+](=O)[O-])nn1)c1ccc(O)cc1 | nt | -57* | 0% | nt | nt | nt | -8%
Oc1ccc(-c2csc(-c3ccccc3)n2)cc1O | -5% | nt | -16% | -10% | -3% | -15% | nt
CCOC(=O)C1CCC(CN(Cc2c(Cl)cccc2Cl)S(=O)(=O)c2ccc(F)cc2)CC1 (stereo not drawn) | nt | nt | -12% | -4% | nt | 2% | nt
Fc1c(F)c(F)c(/C=N/NC(=S)Nc2cccnc2)c(F)c1F | i | -11 | 4% | -16% | -1% | 3% | nt
SMILES | RECQ1 helicase | PI5P4Ka inh | FEN1 inhibitor | BLM helicase inh | APE1 inh | KAT2A inh | ADP-Glo counter
CSC1=NSC2=NC(=O)/C(=C\c3cccs3)C(=N)N12 | -7% | ? | 4% | -1% | 1% | -13% | nt
O=C(NCCc1ccccc1)C(c1cccs1)N(C(=O)c1csnn1)C1CC1 (stereo not drawn) | -10% | 0 | -7% | -3% | 10% | -5% | 1%
Cc1cccc(-n2c(SCC(N)=O)nc3c(c2=O)C2(CCCC2)Cc2ccccc2-3)c1 | -12% | -56* | -12% | -10% | 5% | -11% | -4%
COC(=O)c1ccc2nc(-c3ccco3)c(Cc3ccc(OC)cc3C)n2c1 | nt | -80* | nt | nt | nt | nt | 1%
CN(C)S(=O)(=O)c1cccc(C(=O)OCC(=O)Nc2sccc2C(N)=O)c1 | -1% | -66* | -13% | -1% | 1% | -8% | -4%
Clc1ccc(-c2nn3c(-c4cc(-c5ccccc5)n[nH]4)nnc3s2)cc1 | nt | nt | -13% | nt | nt | nt | nt
Cc1c(Br)cnc2ccccc12 | nt | nt | -3% | nt | nt | nt | nt
Cc1ccc(NC(=O)COC(=O)c2ccccc2OCC(=O)Nc2ccc(Br)cc2)c(C)c1 | nt | nt | 10% | nt | nt | nt | nt
NC(=O)c1c(NC(=O)c2ccccc2)sc2c1CCC2 | nt | -51* | -2% | -5% | 12% | -1% | -2%
O=[N+]([O-])c1cccc(C(F)(F)F)c1 | 0% | nt | nt | nt | 1% | nt | nt
CCN1CCN(C(=O)Cn2nc(-c3ccc(Cl)cc3)ccc2=O)CC1 | -19% | ? | 17% | 1% | -2% | -13% | -8%
